Our source for the side scatter shift values is PubChem BioAssay AID1069 (NMMLSC, 2008).

This experiment can be described thus: LNCaP granularity increase inducers, single-point recheck – cell-based, side scatter shift, flow cytometry, confirmation (AID 1069).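 Note: LNCaP human prostate cancer cells in low-serum medium with charcoal-stripped FBS; percent of cells with raised granularity gated so DMSO controls show 10%.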 Conditions: LNCaP differentiation, 4 d, stronger effect = higher value.

Calls of active or inactive are those of the source.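 Rule for the calls: active = high combined rank on largest and smallest cell-count-weighted shift across three tests, rank score above 45, floors 50 and 25 (some results past the limit were not filed as active); inactive = the rest.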

Regarding `Cc1oc(-c2ccc(Cl)cc2)nc1CN1CCC(C(=O)N2CCN(Cc3ccccc3)CC2)CC1`, the side scatter shift reads like this: (at 100 µM) 33.3% (active); (side scatter shift, at 10 µM) 53.7%.

Regarding `COc1ccc(N2CCN(CCCNC(=O)CN3CCN(Cc4ccccc4C)C3=O)CC2)cc1`, the side scatter shift is 15.8% (inactive) (at 100 µM) and 16.6% (side scatter shift, at 10 µM).

For the compound `Cc1ccccc1CN1CCN(CC(=O)NCCCN2CCN(c3ccc(F)cc3)CC2)C1=O`, the side scatter shift (at 100 µM) was 3.3% (inactive) and the side scatter shift (side scatter shift, at 10 µM) is 5.15%.

Consider `CCn1c(=O)cc(SCC(=O)NCCN2CCN(Cc3ccccc3)CC2)c2ccccc21`, for which the side scatter shift was 70.2% (active) (at 100 µM) and 6.85% (side scatter shift, at 10 µM).

Regarding `COc1ccc2cc3cc(C(=O)Nc4ccccc4N4CCN(C)CC4)oc3nc2c1`, the side scatter shift by setting is: (at 100 µM) 68.3% (active); (side scatter shift, at 10 µM) 42.7%.

As for `CCn1c(=N)n(CC(O)COc2cccc(C)c2)c2ccccc21` (stereo unspecified), the side scatter shift was 0% (inactive) (at 100 µM) and 9.75% (side scatter shift, at 10 µM).

In the case of `Cc1oc(-c2ccc(Cl)cc2)nc1CN1CCCC(C(=O)NCc2ccccn2)C1` (stereo unspecified), the side scatter shift is 26.5% (inactive) (at 100 µM) and 6.45% (side scatter shift, at 10 µM).

As for `COc1ccc(CCNC(=O)C2CCN(Cc3nc(-c4ccccc4F)oc3C)CC2)cc1OC`, the side scatter shift is 9% (inactive) (at 100 µM) and 8.85% (side scatter shift, at 10 µM).

With `O=C(NCC(c1cccnc1)N1CCOCC1)c1cccc(Cl)c1` (stereo unspecified), the side scatter shift runs as follows: (at 100 µM) 11.4% (inactive); (side scatter shift, at 10 µM) 13.9%.

Consider `O=C(CCNC(=O)Cn1ccc2ccccc2c1=O)NCCCN1CCN(c2ccc(F)cc2)CC1`, for which the side scatter shift reads like this: (at 100 µM) 21.8% (inactive); (side scatter shift, at 10 µM) 7.25%.

In the case of `Cc1oc(-c2cccc(Cl)c2)nc1CN1CCC(C(=O)NCc2cccnc2)CC1`, the side scatter shift was 28.9% (inactive) (at 100 µM) and 8.3% (side scatter shift, at 10 µM).

Take `c1ccc(OCCCn2nnc(-c3cccnc3)n2)cc1`: the side scatter shift runs as follows: (at 100 µM) 15.4% (inactive); (side scatter shift, at 10 µM) 3.1%.

In the case of `O=C1c2ccccc2C(Nc2ccc3c(c2)OCO3)N1Cc1ccc2c(c1)OCO2` (stereo unspecified), the side scatter shift was 23.6% (inactive) (at 100 µM) and 6.65% (side scatter shift, at 10 µM).

Consider `CCn1c(=O)cc(SCC(=O)NCCCN2CCN(c3ccccc3F)CC2)c2ccccc21`, for which the side scatter shift is 0% (active) (at 100 µM) and 33.5% (side scatter shift, at 10 µM).

On to `CN1C(=O)c2ccc(S(=O)(=O)c3ccc(C(=O)O)cc3)cc2C1=O`, for which the side scatter shift is, setting by setting: (at 100 µM) 7.2% (inactive); (side scatter shift, at 10 µM) 5.75%.

Regarding `CCN1CCN(CCNC(=O)C2CCN(Cc3nc(-c4ccc(Cl)cc4)oc3C)CC2)CC1`, the side scatter shift (at 100 µM) was 44.7% (active) and the side scatter shift (side scatter shift, at 10 µM) was determined as 28.8%.

As to `COC(=O)CN1CCN(C(=O)c2ccc(F)cc2)c2ccccc2C1`, the side scatter shift (at 100 µM) was 12.5% (inactive) and the side scatter shift (side scatter shift, at 10 µM) was 3.1%.

As to `CCCS(=O)(=O)N1CCCC(C(=O)NCCCN2CCN(c3cccc(Cl)c3)CC2)C1` (stereo unspecified), the side scatter shift is, setting by setting: (at 100 µM) 17% (inactive); (side scatter shift, at 10 µM) 6.55%.
